# Laboratory results published in PubChem BioAssay AID372 (MTDP, 2006).
# Hit rate of the full screen: of about 100,000 compounds, about 770 (0.77%) were called active. The entries come from a sample that favours actives as a whole. Values without a mark were called inactive. Rule as the data show it: active = inhibition above about 50%; inactive = the rest.
# Target: Gag-Pol polyprotein (Human immunodeficiency virus type 1 group M subtype B (isolate HXB2)) (UniProt P04585)
# Experiment: RNase H inhibition, HIV 1 Gag Pol polyprotein, FRET biochemical assay, screening (AID 372)
# Conditions: HIV-1 RT RNase H, FRET RNA/DNA substrate fluorescence; at 10 µM; active compounds read high
row,SMILES,inhibition
1,Cc1ccccc1OCCOc1ccc(/C=c2\sc3nc4ccccc4n3c2=O)cc1,5%
2,O=C(N/N=C/c1c[nH]c2ccccc12)c1cc(O)cc(O)c1,8%
3,Cc1ccc(N2C(=O)NC(=O)/C(=C/c3ccc(O)c(O)c3)C2=O)cc1,33%
4,CCOC(=O)N(Cc1ccccc1)C(C(=O)O)C(C(=O)O)N(Cc1ccccc1)C(=O)OCC (configuration not stated),0%
5,Cc1cc2nn(-c3ccc(Cl)cc3)nc2cc1NC(=O)c1ccc(Cl)cc1Cl,58% (active)
6,Cc1cc(C)c2oc(-c3ccc(C)c(NC(=O)COc4ccccc4C)c3)nc2c1,55% (active)
7,CCOC(=O)/C(=N/Nc1cccc(C)c1)c1csc(N)n1,10%
8,Ic1cccc(-c2nc(-c3ccncc3)no2)c1,59% (active)
9,Cc1ccc(C(=O)Nc2cc(-c3nc4ccccc4s3)ccc2Cl)cc1[N+](=O)[O-],39%
10,CCC(C)c1ccc(NC(=O)Cc2ccc(Cl)cc2)cc1 (configuration not stated),10%
11,Cc1cccc(N2C(=O)/C(=C/C=C/c3ccco3)C(=O)NC2=S)c1,11%
12,Cc1cc(/C=C2/C(=O)NC(=O)N(Cc3ccco3)C2=O)c(C)n1-c1ccc(Cl)cc1,12%
13,COc1ccc(C(=O)NC(=S)Nc2ccc(-c3nc4cc(C)ccc4o3)cc2)cc1Br,21%
14,O=C(Nc1cc(Cl)cc(Cl)c1)c1ccc(-c2ccccc2[N+](=O)[O-])o1,59% (active)
15,COc1ccc(/C=C2\SC(=NCc3ccccc3)N(Cc3ccccc3)C2=O)cc1C(=O)O,23%
16,O=C1C(Cc2ccccc2)S/C(=N/N=C/c2cccc([N+](=O)[O-])c2)N1c1ccccc1 (configuration not stated),20%
17,COc1ccc(CCC(=O)Nc2sc3c(c2C(N)=O)CCCCCC3)cc1,12%
18,C#CCSc1nncn1C(=O)/C=C/c1ccco1,19%
19,O=C1OC(c2sc3ccccc3c2Cl)=N/C1=C/c1ccc(F)cc1,1%
20,O=C1NC(=S)NC(=O)C1=Cc1cc(Br)ccc1OCc1cccc2ccccc12,32%
21,Cc1c(C(=O)O)cccc1-n1c(=O)c2cc3c(=O)n(-c4cccc(C(=O)O)c4C)c(=O)c3cc2c1=O,10%
22,CCOC(=O)c1ccc(NC(=O)Nc2nc(-c3ccccc3)cs2)cc1,0%
23,Cc1cccc(OCCOC(=O)Nc2ccc(Cl)c(Cl)c2)c1,46%
24,COc1ccc(NC(=O)c2c(-c3c(Cl)cccc3Cl)noc2C)c([N+](=O)[O-])c1,1%
25,O=C(c1c(Cl)cccc1Cl)N1CCN(c2ccc(Cl)cc2)CC1,9%

row,SMILES,inhibition
1,N#C/C(=C\c1ccccc1[N+](=O)[O-])C(N)=O,0%
2,CCOC(=O)c1ccc2[nH]c(C)c(C/C=C(/C)Cl)c(=O)c2c1,0%
3,CC(C)(C)C1(O)CC(C(F)(F)F)=NN1C(=O)c1ccc([N+](=O)[O-])cc1 (configuration not stated),18%
4,CC(=O)Nc1ccc2nn(-c3ccc(F)cc3)nc2c1,4%
5,CCOC(=O)N1CCN(CCC(=O)Nc2ccc3c(c2)OCO3)CC1,16%
6,COc1ccc(OC)c(CN2CCN(Cc3cccc(Br)c3)CC2)c1,5%
7,Cc1ccc2nc(-c3ccc(NC(=O)/C=C/c4ccc(Cl)cc4)cc3)oc2c1,48%
8,CCOC(=O)c1sc(N/N=C/c2ccccc2)nc1C,47%
9,COC(=O)c1c(N)sc(C(=O)Nc2ccc(C)cc2)c1C,0%
10,N=C1/C(=C/c2ccc(-c3ccccc3)o2)C(=O)N=C2SC(c3ccccc3)=NN12,2%
11,CCc1cc2c(=O)n(N)c(CCC(=O)O)nc2s1,6%
12,CCCOc1ccc(/C=C2\C(=O)N(c3ccc(S(N)(=O)=O)cc3)N=C2C)cc1OC,6%
13,CC1(C)NC(=O)N(CC(O)CN(c2cccc([N+](=O)[O-])c2)S(=O)(=O)c2ccccc2)C1=O (configuration not stated),0%
14,Nc1nnc(SCC(=O)Nc2ccccc2-c2ccccc2)s1,0%
15,O=C(Nc1ccc(OC(F)(F)F)cc1)c1cccc(OCc2ccccc2)c1,0%
16,CC(=O)OCCNc1ccc2noc3c2c1C(=O)c1ccccc1-3,0%
17,Cc1ccc(NC(=O)C2CC(=O)N(c3ccc(Br)cc3)C2)cc1Cl (configuration not stated),5%
18,COC(=O)C1=C(C)NC2=C(C(=O)CC(c3ccccc3)C2)C1c1cc(Br)c(O)c(OC)c1 (configuration not stated),15%
19,COc1ccc(Cl)cc1S(=O)(=O)Oc1ccc(Cl)cc1,39%
20,O=C1c2ccccc2C(=O)c2cc(NC(=O)c3coc4ccccc34)ccc21,63% (active)
21,Cc1ccc(/C=C2\C(=O)NC(=S)N(c3ccc(Br)cc3)C2=O)o1,32%
22,O=C1N=c2ccc(Br)cc2=C1c1sc(=O)n(-c2ccc(O)cc2)c1O,41%
23,Cc1[nH]n(-c2ccccc2)c(=O)c1N=Nc1ccccc1Br,5%
24,CC(=O)c1cccc(NC(=O)/C(=C/c2ccc(Br)cc2)NC(=O)c2ccccc2)c1,6%
25,CCN1C(=O)/C(=C2\SC(=O)N(Cc3ccccc3)C2=O)c2ccccc21,59% (active)

row,SMILES,inhibition
1,COc1ccc(/C=C2\SC(=S)N(CCC(=O)OC3CCCCC3)C2=O)cc1,4%
2,Cc1c(N2C(=O)S/C(=C\c3cccc([N+](=O)[O-])c3)C2=O)c(=O)n(-c2ccccc2)n1C,59% (active)
3,O=C(c1ccccc1)c1ccc(NC(=O)c2sc3ccccc3c2Cl)cc1,18%
4,COc1ccc2ccccc2c1/C=N/NC(=O)c1ccc(-c2ccccc2)cc1,13%
5,OC(COc1ccccc1Cl)Cn1cnc2ccccc21 (configuration not stated),5%
6,Cc1cc(C)c(S(=O)(=O)N2CCCC2=O)c(C)c1,0%
7,COc1ccc(S(=O)(=O)N(CC(=O)Nc2ccc(C(N)=O)cc2)c2ccc(C)cc2)cc1OC,4%
8,Cc1cccc(OCCCOc2cccc(/C=c3\sc4nc5ccccc5n4c3=O)c2)c1,3%
9,Cc1cn(C(=O)C(C)N2C(=O)c3ccccc3C2=O)c(C)n1 (configuration not stated),53% (active)
10,O=C1NC(=S)NC(=O)C1=Cc1ccc(OCc2cccc3ccccc23)c(Br)c1,54% (active)
11,CCN1CCN(CC(O)COc2ccc(C(C)(C)C)cc2)CC1 (configuration not stated),0%
12,CCOC(=O)C1CCN(C(=O)c2cc(C(=O)OC)cc([N+](=O)[O-])c2)CC1,54% (active)
13,COC(=O)c1ccccc1NC(=O)c1cc(=O)[nH]c2ccccc12,1%
14,O=C1/C(=C\c2ccc(-c3ccccc3[N+](=O)[O-])o2)SC(=S)N1C1CCS(=O)(=O)C1 (configuration not stated),23%
15,O=C1NC(=O)N(c2ccccc2)C(=O)/C1=C\c1cccc(OCc2ccc(F)cc2)c1,9%
16,O=C(Nc1ccc(I)cn1)C12CC3CC(CC(C3)C1)C2,7%
17,Nc1c(Cl)cc(Br)c2c1C(=O)c1ccccc1C2=O,6%
18,COC(=O)c1ccc(-c2ccc(/C=C3/SC(=S)N(c4ccccc4)C3=O)o2)cc1,4%
19,Cc1ccc(C(=O)N2CCc3ccccc32)cc1[N+](=O)[O-],5%
20,CCOc1ccc(C(=O)Nc2ccc(C(C)=O)cc2)cc1[N+](=O)[O-],5%
21,CCOC(=O)c1c(N)sc(C(=O)Nc2ccc(OC)cc2)c1C,9%
22,O=C(N/N=C/c1sc2ccccc2c1Cl)c1ccncc1,16%
23,COc1ccc(-c2nc3cc(NC(=O)COc4ccc([N+](=O)[O-])cc4)ccc3o2)cc1,55% (active)
24,Cc1ccc(N(CC(=O)NCc2cccnc2)S(=O)(=O)c2ccc(F)cc2)cc1,2%
25,O=C1OC2C=CC(Br)=CC2C=C1C(=O)N1CCSC1c1ccc2c3c(cccc13)CC2 (configuration not stated),6%

row,SMILES,inhibition
1,O=C(N/N=C/c1ccc(OC2CSC2)cc1)c1ccccc1,6%
2,O=C(Nc1ccc(Cl)cc1)Nc1ccc(-c2nc3ccccc3s2)cc1,17%
3,Cc1ccc(-c2n[nH]c(=S)n2N=Cc2ccc(Cl)c(Cl)c2)cc1,18%
4,Cc1cc2nc(-c3ccc(NC(=O)c4cccc([N+](=O)[O-])c4C)cc3)oc2cc1C,15%
5,O=C(Nc1ccc(I)cc1Cl)c1ccccc1Cl,37%
6,Cc1cc(C)nc(SCC(=O)c2ccc(F)cc2)n1,13%
7,O=C(Nc1ccc(-c2nc3ccccc3[nH]2)cc1)c1ccc(Cl)c(Cl)c1,59% (active)
8,CCn1c2ccccc2c2ccc(-c3nn(-c4ccccc4)cc3C=O)cc21,11%
9,N#Cc1c(-c2cccc(Br)c2)c(C#N)c2nc3ccccc3n2c1N,9%
10,COC(=O)c1sccc1NS(=O)(=O)c1ccc(OC)cc1,0%
11,Cc1cccc(OCC(=O)Nc2ccccc2C(C)C)c1C,8%
12,O=C(Nc1ccc(NC(=O)c2cccs2)cc1)c1ccccc1,5%
13,CC(C)(C)c1ccc(C(C)(C)C)c(Oc2ccccc2)c1O,8%
14,Fc1ccc(/C=N/c2ncn[nH]2)cc1,6%
15,Cc1ccc(-c2nc3ccccc3s2)cc1NC(=O)c1cc(I)ccc1Cl,15%
16,CC1=C(C(=O)OCCc2ccccc2)C(c2ccc(O)cc2)C2=C(CCCC2=O)N1 (configuration not stated),2%
17,COc1ccc(C(=O)NC(=S)Nc2ccc(C)c(Cl)c2)cc1[N+](=O)[O-],5%
18,O=C(Nc1ccc([N+](=O)[O-])cc1Cl)c1cccnc1,5%
19,COc1ccc(C2=C(c3ccc(OC)cc3)C3(c4ccccc4)C(=O)C2(c2ccccc2)C2C(=O)N(c4ccc(Br)cc4)C(=O)C23)cc1 (configuration not stated),42%
20,Cc1ccc(-n2nc3ccc(NC(=O)c4ccc([N+](=O)[O-])cc4)cc3n2)cc1Cl,53% (active)
21,CCOc1ccc(NC(=S)NC(=O)/C=C/c2ccc(F)cc2)c([N+](=O)[O-])c1,84% (active)
22,CCOC(=O)c1ccc(N2C(=O)C3C(C2=O)C2(c4ccccc4)C(=O)C3(c3ccccc3)C(c3ccc(OC)cc3)=C2c2ccc(OC)cc2)cc1 (configuration not stated),44%
